Compounds with a hit are over-represented: about 6.7% of the library has one in this group of screens.
KB-3-1 cytotox: qHTS assay for MDR1-selective chemotherapeutics: Primary screen using the parental adenocarcinoma cell KB-3-1; KB-3-1 viability, CellTiter-Glo ATP luminescence, 72 h; Potency, µM (doses to about 46.1 µM), hits mostly cytotoxic; 400,000 tested, 1.4% active; further: on the % scale 0 is the no-effect control and ±100 the full control effect; nearly all actives have a fitted effect of over 60% in size
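Cells are dispensed, compounds pinned in, plates held at 37 °C for 72 h, then CellTiter-Glo is added and luminescence read after 10 minutes. Cell line: parental KB-3-1 in phenol-red-free DMEM, 10% FBS.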
PINK1 modulator: A Quantitative High throughput Screen to Identify Chemical Modulators of PINK1 Expression. PINK1 immunofluorescence, high-content cytometry, 24 h. Potency, µM (titrated, usually from 76.6 µM), inactives show at the highest dose activation (PINK1 increase), most hits filed as activators. 410,000 tested, 0.2% active. AID 624263, 2012; active means well fitted activation curve with a large enough effect; inconclusive means small, poorly fitted or top-dose-only effect; cell line not stated here; further: % of control where 0% means no effect; nearly all actives have a fitted effect of over 65% in size
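Cells are seeded, rested 12 hours, then given compound at five concentrations or DMSO for 24 hours. After fixation, blocking and antibody staining, PINK1 amount and mitochondrial localization are scored; CCCP serves as control.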
MCF10A rerep: A quantitative high throughput screen for small molecules that induce DNA re-replication in MCF 10a normal breast cells | Potency, µM (titrated, usually from 46.1 µM), for the others: at the top dose activity, positive = re-replication, usual class: activators | MCF 10A DNA re-replication, Hoechst nuclear intensity, 48 h | 350,000 tested, 2.9% active; further: % of control where 0% means no effect; nearly all actives have a fitted effect of over 50% in size
SW480 rerep: A quantitative high throughput screen for small molecules that induce DNA re-replication in SW480 colon adenocarcinoma cells; 340,000 tested, 1.8% active; SW480 DNA re-replication, Hoechst DNA content imaging, 48 h; Potency, µM (top dose mostly 46.1 µM), without a hit: at the top dose re-replication activation, most hits filed as activators; further: % of control where 0% means no effect; nearly all actives have a fitted effect of over 55% in size
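250 cells/well; 23 nL cpd via pin tool; 48 hr, 37 C, 5% CO2; Hoechst 40 min; imager read of total nuclear intensity, ex 405/em 500-530 nm.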
KB-V1 cytotox: qHTS assay for MDR1-selective chemotherapeutics: Primary screen using the drug-selected MDR subline cells KB-V1. KB-V1 MDR cells viability, CellTiter-Glo, 72 h. 400,000 tested, 3.4% active. AID 1347076, 2019. Potency, µM (doses to about 46.1 µM), hits mostly cytotoxic; further: on the % scale 0 is the no-effect control and ±100 the full control effect; nearly all actives have a fitted effect of over 60% in size
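KB-V1 cells (P-gp-expressing MDR subline of KB-3-1) in phenol-red-free DMEM with 10% FBS were exposed to library compounds over a concentration series for 72 h at 37 degrees C. Viability read by CellTiter-Glo luminescence; concentration-effect curves fitted after normalization.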
* marks the source's active call; other numbers are inactive results; i = inactive; ? = inconclusive; / = not tested or not shown; ! = repeats disagree; [ ] = dose if it differs, or a comment. Unless noted, the call rests on the fitted dose curve; in most records, active means well fitted curve in the direction sought with a large enough effect; inconclusive means small, poorly fitted or top-dose-only effect, or another doubt; inactive means no such curve, though single readings can be large; an effect the other way counts as inactive or inconclusive. Potency means the concentration at half of the fitted maximal effect.

SMILES	KB-3-1 cytotox	PINK1 modulator	MCF10A rerep	SW480 rerep	KB-V1 cytotox
CC/C=C/CC(=O)N[C@@H](c1ccccc1)[C@@H](O)C(=O)O[C@H]1C[C@@]2(O)[C@@H](OC(=O)c3ccccc3)C3[C@](C)(C(=O)[C@H](OC(C)=O)C(=C1C)C2(C)C)[C@@H](O)C[C@H]1OC[C@@]31OC(C)=O (stereo partly specified)	0.58µM*	4%	?	?	?
C/C(=N\NC(N)=S)C12CC3CC(CC(C3)C1)C2	i	/	7.3µM*	26µM*	i
CCCCn1c(NC(=O)c2ccc(Br)o2)c(C(=O)OCC)c2nc3ccccc3nc21	i	2%	18µM*!	16µM*!	i
COC(=O)C1=C(c2ccc3ccccc3c2)C[C@@H]2CC[C@H]1N2C	i	0%	11%	-5%	i
COc1cc(/C=N/NP(=S)(c2ccccc2)c2ccccc2)ccc1O	i	0%	11µM*	-1%	i
CCOC(=O)C1(CCCc2ccccc2)CCN(C2CCCC2)CC1	?	3%	?	16µM*	i
CC(N)c1cccc(Cl)c1Cl (stereo unspecified)	/	0%	/	/	/
ClCCN(CCCl)c1ccc(-n2cnc3c(Cl)ncnc32)cc1	?	-2%	2.9µM*	8.2µM*	i
C[C@H]1O[C@@H](O[C@H]2[C@@H](O)C[C@H](O[C@H]3[C@@H](O)C[C@H](O[C@H]4CC[C@@]5(C)[C@H](CC[C@@H]6[C@@H]5CC[C@]5(C)[C@@H](C7=CC(=O)OC7)CC[C@]65O)C4)O[C@@H]3C)O[C@@H]2C)C[C@H](O)[C@@H]1O	?	-1%	0.065µM*	0.21µM*	0.18µM*
CC1(C(=O)O)CCCC2(C)c3cc(O)ccc3CCC12 (stereo unspecified)	i	0%	18µM*	-13%	i
CC1=CC(=C2C(=O)NC(=S)NC2=O)C=C(C(F)(F)F)N1Cc1ccccc1	2.6µM*	4%	3.3µM*	3.7µM*	12µM*
COc1ccc(-n2c(C)nc3cc(C(=O)N4CCC5(CC4)OCCO5)ccc32)cc1	?	9%	?	?	?
CCCCCCCCN1C(=O)[C@H](CC(=O)NCCc2ccccc2OC)C[C@@]2(C(=O)OC)CCCCC=C12	i	?	/	/	?
Oc1cc(Cl)c(Cl)c(Cl)c1Cl	i	?	15µM*	-3%	i
COC(=O)C1=C(c2ccc(OCc3ccccc3)cc2)C[C@@H]2CC[C@H]1N2C(=O)NCc1ccc(OC)c(OC)c1	?	-1%	?	19%	i
Cc1c2ccncc2c(C)c2c1[nH]c1ccccc12	?	-1%	5.8µM*	7.3µM*	9.2µM*
CN1CCC[C@@H]1c1cccnc1	/	/	-6%	-14%	/
Fc1ccc(C(OCCN2CCN(CCCc3ccccc3)CC2)c2ccc(F)cc2)cc1	?	2%	21µM*	?	16µM*
CC(=O)OC1CC(OC2C(O)CC(OC3C(O)CC(OC4CCC5(C)C(CCC6C5CCC5(C)C(C7=CC(=O)OC7)C(O)CC65O)C4)OC3C)OC2C)OC(C)C1OC1OC(CO)C(O)C(O)C1O (stereo unspecified)	1.2µM*	-5%	?	1.2µM*	?
NC(=O)CN1CC(O)CC1=O (stereo unspecified)	/	/	1%	-2%	/
O=C(c1ccccc1)C(Cc1ccccc1)N1CCOCC1 (stereo unspecified)	i	-3%	6%	-2%	18µM*
CC(C)c1ccc2c(c1O)CCC1C3=C(CC[C@]21C)C(=O)OC3 (stereo partly specified)	/	-1%	/	/	/
CCOC(=O)C1(CCc2ccccc2)CCN(C2CCSCC2)CC1	i	6%	8%	?	?
O=C(CCn1nc(-c2ccc(Cl)cc2)ccc1=O)N1CCC2(CC1)OCCO2	i	1%	-2%	-7%	i
N#CC(C#N)=Cc1ccc(O)c(O)c1	?	2%	?	13%	i
SMILES	KB-3-1 cytotox	PINK1 modulator	MCF10A rerep	SW480 rerep	KB-V1 cytotox
CC(C)COP(=O)(OCC(C)C)C(Nc1ccccc1)c1ccccc1 (stereo unspecified)	i	?	?	-75%	?
CN1CCc2nc(N)c(C#N)c(-c3ccccc3)c2C1	i	11%[38.3 µM]	0%	-13%	i
COc1ccc(NC(=O)N2CC3(CCN(C(=O)Oc4ccccc4)CC3)C2)cc1	/	0%	/	/	/
CCCC12CN3CC(C)(CN(C1)C3c1ccccn1)C2=O (stereo unspecified)	i	0%	/	/	i
Cc1cccc(CN2CCN(Cc3ccc(Cl)cc3)CC2)c1	i	5%	7.3µM*	?	?
Clc1ccc([C@H](Cn2ccnc2)OCc2csc3c(Cl)cccc23)c(Cl)c1	/	/	4%[20.6 µM]	0%[20.6 µM]	/
O=C1NC(=O)N(Cc2ccc(F)cc2)C(=O)/C1=C\C=C\c1ccco1	?	-1%	3.7µM*	8.2µM*	?
CCOC(=O)C1(c2ccccc2)CCN(CC(=O)Nc2cccc3ccccc23)CC1	i	?	?	21µM*	3.7µM*
C[C@](O)(CS(=O)(=O)c1ccc(F)cc1)C(=O)Nc1ccc(C#N)c(C(F)(F)F)c1	/	/	7%	2%	/
COC(=O)c1ccc(NC(=O)c2cccn(Cc3ccccc3C)c2=O)cc1	i	-5%	/	/	?
O=C(Nc1ccc(Br)cc1)c1cc(Br)cc(Br)c1O	/	/	?	-3%	/
O=c1ccc2cc(O[C@@H]3O[C@@H](CO)[C@H](O)[C@@H](O)[C@@H]3O)c(O)cc2o1	i	-1%	18µM*	?	i
c1ccc(N2CCN(c3ccccc3)CC2)cc1	i	/	/	/	i
CC(=O)[C@H]1CCC2C3CC[C@H]4C[C@@H](O)CC[C@]4(C)C3CC[C@@]21C (stereo partly specified)	i	1%	5%	14%	?
COC1CC(C)C(OC)c2cc(O)cc(c2O)NC(=O)C(C)=CC=CC(C)C(OC(N)=O)C(C)=CC(C)C1OC (stereo unspecified)	i	-2%	5.8µM*	2.6µM*	i
